The nature of assay [1]: qHTS of pediatric cancer cell lines to identify multiple opportunities for drug repurposing: Confirmatory screen for RD cells (AID 1347124).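 Note: cells exposed to compound for 48 h before viability readout; nearly all actives have a fitted effect of over 65% in size.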 Note: potency is the fitted concentration of half-maximal effect. The essentials:
(§1)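 Cells (500-1,000/well) rested 5 h, then received compounds for 48 h; metabolically active cells were measured by CellTiter-Glo luminescence. Final concentrations spanned up to 46 µM (MIPE, 11-point) or 0.59 nM-46 µM (NPC, 8-point) in primary screens, 11-point in follow-ups.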
A general note: Quantitative high-throughput screening tests each substance at several concentrations.

The nature of assay [2]: qHTS of pediatric cancer cell lines to identify multiple opportunities for drug repurposing: Confirmatory screen for Rh30 cells (AID 1347126). Note: nearly all actives have a fitted effect of over 55% in size. Note: potency is the fitted concentration of half-maximal effect. In outline: as §1
Assay [3] is described as follows: qHTS of pediatric cancer cell lines to identify multiple opportunities for drug repurposing: Confirmatory screen for Saos-2 cells (AID 1347127). Note: nearly all actives have a fitted effect of over 60% in size. Note: potency is the fitted concentration of half-maximal effect. The essentials:
as §1

For assay [4], the system named is Zika virus NS2B-NS3 protease. Description: Primary screen GU AMC qHTS for Zika virus inhibitors (AID 1347154). Note: nearly all actives have a fitted effect of over 70% in size. The essentials: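 Fluorogenic AMC-substrate cleavage by noncovalent NS2B-NS3 protease complex (25 nM, pH 8.0 Tris buffer with Tween 20) followed for 15 minutes at room temperature (~20% conversion). Percent inhibition from ex340/em450 signal change, fitted by 4-parameter Hill equation.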

For a further assay, the target named is Furin (Homo sapiens) (UniProt P09958). Kind of assay: Furin counterscreen qHTS for Zika virus inhibitors (AID 1347149). Note: nearly all actives have a fitted effect of over 70% in size. Note: potency is the fitted concentration of half-maximal effect. The essentials: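 Fluorogenic cleavage of BOC-RVRR-AMC (2 microM final, Km ~15 µM) was monitored (ex 340, em 450 nm) at 37C after 15 min RT preincubation of 5 nM furin with compounds in HEPES pH 7.0 buffer with CaCl2 and Triton X-100. Percent inhibition was fitted to a 4-parameter Hill curve.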
Chain of Furin (Homo sapiens) (P09958 whole entry, looked up): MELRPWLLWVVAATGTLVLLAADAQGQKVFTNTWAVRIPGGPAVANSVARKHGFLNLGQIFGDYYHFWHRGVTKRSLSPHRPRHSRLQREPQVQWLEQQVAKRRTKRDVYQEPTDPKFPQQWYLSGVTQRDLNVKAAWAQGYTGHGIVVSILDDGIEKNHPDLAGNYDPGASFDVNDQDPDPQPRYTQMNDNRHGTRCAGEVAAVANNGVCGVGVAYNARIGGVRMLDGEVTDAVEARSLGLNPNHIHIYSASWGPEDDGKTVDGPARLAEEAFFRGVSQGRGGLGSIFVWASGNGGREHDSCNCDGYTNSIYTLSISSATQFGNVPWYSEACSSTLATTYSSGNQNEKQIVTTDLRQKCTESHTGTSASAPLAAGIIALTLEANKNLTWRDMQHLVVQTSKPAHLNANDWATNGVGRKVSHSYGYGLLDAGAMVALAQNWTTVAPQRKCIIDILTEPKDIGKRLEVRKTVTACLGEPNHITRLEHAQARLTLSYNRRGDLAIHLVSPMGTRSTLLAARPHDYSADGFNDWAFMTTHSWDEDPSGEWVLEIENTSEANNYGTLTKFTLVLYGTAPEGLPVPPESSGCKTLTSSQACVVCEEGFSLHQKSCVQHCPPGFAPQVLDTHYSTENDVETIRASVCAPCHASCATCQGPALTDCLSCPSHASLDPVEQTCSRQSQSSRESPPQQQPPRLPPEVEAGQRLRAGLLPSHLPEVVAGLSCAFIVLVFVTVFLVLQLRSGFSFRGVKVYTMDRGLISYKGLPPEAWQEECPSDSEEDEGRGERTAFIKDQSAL
Background: A counterscreen serves to expose hits that act by an unwanted route or on another target.

The test system of assay [5] is Zika virus NS2B-NS3 protease (unlinked). Kind of assay: Optimization of GU AMC qHTS for Zika virus inhibitors: Unlinked NS2B-NS3 protease assay (AID 1347151). Note: nearly all actives have a fitted effect of over 80% in size. Note: potency is the fitted concentration of half-maximal effect. The essentials:
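Noncovalent complex of NS2B hydrophilic domain and NS3 protease domain, 25 nM final, in 10 mM Tris-HCl pH 8.0, 0.01% Tween 20. AMC fluorescence change over 15 min at room temperature was fitted to a 4-parameter Hill equation.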

For assay [6], the system named is Zika virus NS2B-NS3 protease (linked). Kind of assay: 384 well plate NINDS AMC confirmatory qHTS for Zika virus inhibitors (AID 1347163).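 Note: linked protease at 5 30 or 60 nM final depending on run; fluorescence of AMC released from Ac-VKTGKR-AMC peptide cleaved by the protease; top concentration of the series differs between compounds; nearly all actives have a fitted effect of over 50% in size.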 The essentials: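 Linked protease 5/30/60 nM final; cpds up to 1 mM final, ~15 min preinc. Substrate Ac-VKTGKR-AMC 30 microM final. RT, dark, 25 min; FI ex 355/em 460; normalized to no-enzyme/no-inhibitor ctrls.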
For assay [7], the system named is Zika virus NS2B-NS3 protease (linked construct). Description: 384 well plate NINDS Rhodamine confirmatory qHTS for Zika virus inhibitors (AID 1347164).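 Note: fluorescence from protease cleavage of Ac-LKRR-rhodamine 110 substrate; nearly all actives have a fitted effect of over 65% in size.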 Note: potency is the fitted concentration of half-maximal effect. The essentials:
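Linked protease at a final 5 nM, 30 nM or 60 nM was preincubated ~15 min with compounds, then given 10 microM Ac-LKRR-Rhodamine 110. Fluorescence (ex 485/em 538 nm) after 25 min in the dark at room temperature.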

The nature of assay [8]: Vero cells viability qHTS for Zika virus inhibitors (AID 1347167). Note: potency is the fitted concentration of half-maximal effect. The essentials:
(§2)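 Compounds were tested in concentration series on cells grown in DMEM containing 4% FBS. After 24 to 48 hours, cellular ATP was measured by luminescence with CellTiter Glo.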

Assay [9] in a line: HepG2 cells viability qHTS for Zika virus inhibitors (AID 1347168). Note: potency is the fitted concentration of half-maximal effect. In outline: as §2
Assay [10] is described as follows: Tertiary RLuc qRT-PCR qHTS assay for Zika virus inhibitors (AID 1347169). Note: potency is the fitted concentration of half-maximal effect; nearly all actives have a fitted effect of over 55% in size. The essentials:
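Vero cells (1,000 per well) plated overnight at 37 degrees C, treated with compound in DMSO, then infected with recombinant ZIKV-RLuc (Cambodian) at MOI 1-2 for 48-72 hrs. Live-cell Renilla luciferase substrate added; luminescence read after 1-1.5 hrs.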
(Real-time PCR tracks product formation cycle by cycle.)

The target of assay [11] is N-terminal Xaa-Pro-Lys N-methyltransferase 1 (Homo sapiens) (UniProt Q9BV86). Kind of assay: qHTS Assay for Inhibitors of N-terminal methyltransferase 1 (NTMT1): LOPAC validation of the NTMT1 SAHH-coupled ThioGlo3 Assay (AID 1347143).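 Note: SAH from peptide methylation measured as thiol fluorescence via SAHH coupling and ThioGlo3; potency is the fitted concentration of half-maximal effect; nearly all actives have a fitted effect of over 70% in size.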 In outline:
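Inhibition of NTMT1 methylation of peptide SPKRIA is followed by converting SAH with SAHH and labelling the released thiol with ThioGlo3. Plates are read at 340/450nm before and 30 min after reagent addition, both at room temperature.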

Assay [12] is described as follows: ZIKV-mCherry secondary qHTS for Zika virus inhibitors (AID 1347158). Note: top concentration of the series differs between compounds. The essentials:
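After overnight seeding at 37 °C, Vero cells receive compound and then ZIKV-mCherry (MOI 1). Following 48-72 h infection, cells are fixed, counterstained with Hoechst, and imaged; percent infected cells is derived from an mCherry intensity cut-off of 450 RFU.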

Assay [13] relates to Zika virus NS2B-NS3 protease (unlinked complex). Kind of assay: Primary screen GU Rhodamine qHTS for Zika virus inhibitors: Unlinked NS2B-NS3 protease assay (AID 1347159). Note: nearly all actives have a fitted effect of over 60% in size. The essentials: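 Compounds, tested up to 114 microM, were incubated for 15 minutes with 25 nM unlinked NS2B-NS3 protease at pH 8.0. Cleavage of 1.5 microM Rhodamine110 substrate was then followed by fluorescence for 15 minutes.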

The test system of assay [14] is Zika virus NS2B-NS3 protease (linked construct). Description: Primary screen NINDS Rhodamine qHTS for Zika virus inhibitors (AID 1347160). Note: nearly all actives have a fitted effect of over 55% in size. Particulars: outcome: dose series up to 57.1 µM. The essentials: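 Percent inhibition, normalized to uninhibited and enzyme-free controls, is fitted to a 4-parameter Hill equation. Fluorescence change comes from a 15-min cleavage of 1.5 microM bis-peptide Rhodamine110 substrate by 25 nM linked NS2B-NS3 at room temperature.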

Results filed as inconclusive are left out. Calls of active or inactive are those of the source. Calls come from the whole dose curve; as a rule, active = well fitted curve in the direction sought with a large enough effect; inconclusive = small, poorly fitted or top-dose-only effect, or another doubt; inactive = no such curve, though single readings can be large; an effect the other way counts as inactive or inconclusive.

Chain of N-terminal Xaa-Pro-Lys N-methyltransferase 1 (Homo sapiens) (Q9BV86 whole entry, looked up): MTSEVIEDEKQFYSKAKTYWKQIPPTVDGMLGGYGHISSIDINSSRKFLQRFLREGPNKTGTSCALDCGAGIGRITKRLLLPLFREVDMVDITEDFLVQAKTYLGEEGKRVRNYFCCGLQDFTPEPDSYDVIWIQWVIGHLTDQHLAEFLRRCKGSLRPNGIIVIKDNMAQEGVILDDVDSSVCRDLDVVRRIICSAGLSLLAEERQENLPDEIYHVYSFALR

Turning to `C[C@@H]1C[C@H]2[C@@H]3CCC4=CC(=O)C=C[C@]4(C)[C@@]3(F)[C@@H](O)C[C@]2(C)[C@H]1C(=O)CO`, the Potency result in assay [1], in [2], in assay [3] and in assay [4] was “inactive” each time.

With `COc1c(C)c2c(c(O)c1C/C=C(\C)CCC(=O)O)C(=O)OC2`, the Potency is 1.31 µM (active) in assay [2], 24.1 µM (active) in assay [5] and 0.739 µM (active) in assay [10]. Further, the Potency result (in the assay with Furin (Homo sapiens); in assay [4]; in assay [7]; in [8]; in [9]) was “inactive” in each case. For the same compound, the result in assay [6] was inactive.

For the compound `Oc1ccc(O)cc1`, the Potency result in [1], in assay [2], in [3], in assay [5] and in assay [4] was “inactive” each time. Besides, the Potency in assay [11] was 31.6 µM (active).

For `CC(=O)Oc1ccc(C(c2ccc(OC(C)=O)cc2)c2ccccn2)cc1`, the Potency result in [1], in assay [2], in assay [3] and in [4] was “inactive” each time.

On to `CN(C)/N=N/c1nc[nH]c1C(N)=O`, for which the Potency result in assay [1], in [2], in [3] and in [4] was “inactive” each time.

In the case of `CCCCC(CC)CN=C(N)NC(N)=NCCCCCCN=C(N)NC(N)=NCC(CC)CCCC` (configuration not stated), the Potency was 1.04 µM (active) in assay [1]; 1.47 µM (active) in assay [2]; 16.5 µM (active) in [3]; 21.5 µM (active) with Furin (Homo sapiens); 39.8 µM (active) in assay [7]; 29.4 µM (active) in assay [8]. Further, the Potency is 13.1 µM (active) in assay [9] and 3.7 µM (active) in assay [10]. Further, the Potency result in [12] is “inactive”.

As to `C[C@@H]1CN(CCCn2c3ccccc3c3ccccc32)C[C@H](C)N1`, in assay [2], the Potency is 26.1 µM (active). The Potency result in [4] was “inactive”.

Consider `COc1cc(C=C2CCC/C(=C\c3ccc(O)c(OC)c3)C2=O)ccc1O`, for which the Potency in assay [1] is 9.27 µM (active); in assay [2], 20.8 µM (active); in assay [3], 11.7 µM (active).

Take `CC(=O)O[C@]1(C(C)=O)CC[C@H]2[C@@H]3C[C@H](C)C4=CC(=O)CC[C@]4(C)[C@H]3CC[C@@]21C`: the Potency result in assay [1], in assay [2], in assay [3] and in assay [4] was “inactive” throughout. In addition, the result in assay [13] and in [14] was inactive.

Source of the values: PubChem BioAssay (NCATS).
